Only some compounds are listed: those with a hit (about 10% of all), similar ones and a draw of the others.
Six1-Eya2 inh: qHTS Assay for Inhibitors of the Six1/Eya2 Interaction; AID 651725, 2012; actives 0.56% (n = 360,000); AlphaScreen GST-Six1/His-Eya2 binding, biochemical; stronger effect = lower value; activity change, % (concentration not given with the values); in the data active = activity change below about -65%; inconclusive = mostly about -30% to -63%; note: % is set by controls: 0 for no effect and ±100 for the full control effect
Target sequence (O00167 whole entry, looked up): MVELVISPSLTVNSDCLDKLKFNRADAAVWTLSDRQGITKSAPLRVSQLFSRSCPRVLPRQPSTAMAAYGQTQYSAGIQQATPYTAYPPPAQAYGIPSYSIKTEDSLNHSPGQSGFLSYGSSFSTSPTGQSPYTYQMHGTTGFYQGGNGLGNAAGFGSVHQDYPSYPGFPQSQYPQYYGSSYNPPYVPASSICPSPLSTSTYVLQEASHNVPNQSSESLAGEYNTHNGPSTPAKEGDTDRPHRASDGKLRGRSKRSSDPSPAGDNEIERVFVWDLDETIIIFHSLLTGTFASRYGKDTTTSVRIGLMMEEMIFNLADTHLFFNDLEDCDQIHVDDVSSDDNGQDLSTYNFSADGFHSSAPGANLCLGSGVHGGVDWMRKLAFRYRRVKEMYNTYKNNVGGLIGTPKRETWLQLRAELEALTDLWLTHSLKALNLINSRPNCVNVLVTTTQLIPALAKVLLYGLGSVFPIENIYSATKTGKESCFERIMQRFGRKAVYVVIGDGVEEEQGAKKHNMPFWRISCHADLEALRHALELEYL
Target sequence (Q15475 whole entry, looked up): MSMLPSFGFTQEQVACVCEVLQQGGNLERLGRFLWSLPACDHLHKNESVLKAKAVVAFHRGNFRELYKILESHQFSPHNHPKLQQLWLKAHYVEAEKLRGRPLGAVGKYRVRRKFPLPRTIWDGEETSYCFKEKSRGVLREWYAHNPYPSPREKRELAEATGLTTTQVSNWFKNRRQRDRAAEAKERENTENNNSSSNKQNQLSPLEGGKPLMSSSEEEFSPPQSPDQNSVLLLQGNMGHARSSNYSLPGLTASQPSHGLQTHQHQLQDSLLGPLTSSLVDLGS
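AlphaScreen luminescence read after one hour at 37 °C in darkness. Pin-transferred compounds met GST-Six1 and His-Eya2 protein (5X stock 250 nM/500 nM) plus glutathione donor and Ni-chelate acceptor beads (5X, 50 ug/mL).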
CtBP-E1A inh: qHTS Assay for Inhibitors of the CtBP/E1A Interaction. actives 0.49% (n = 340,000). activity change, % (no concentration beside the values). AlphaScreen GST-E1A/His-CtBP binding, 1536-well; stronger effect = lower value. CtBP / adenovirus E1A interaction (AlphaScreen). AID 651724, 2012; in the data active = activity change below about -65%; inconclusive = mostly about -30% to -63%; note: % is set by controls: 0 for no effect and ±100 for the full control effect
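Homogeneous bead-based format: GST-tagged E1A captured on glutathione donor beads, His-tagged CtBP on nickel acceptor beads; compounds precede bead addition by 2 h at 37 °C.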
HP1b binding inh: HTS for Inhibitors of HP1-beta Chromodomain Interactions with Methylated Histone Tails; Chromobox protein homolog 1 (Homo sapiens), P83916; AlphaScreen HP1-beta / biotin-H3K9me3 peptide binding; Potency, µM (series often up to 114 µM), without a hit: at the highest dose activity change, negative = inhibition, most hits filed as inhibitors; actives 0.56% (n = 390,000); note: potency is the fitted concentration of half-maximal effect; nearly all actives have a fitted effect of over 70% in size
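Compound inhibition of the preformed complex between 50 nM HP1-beta and 50 nM biotinylated H3K9me3 peptide was read by AlphaScreen. Buffer was PBS pH 7.4 with 0.01% Tween-20. Incubations ran 30 min at room temperature, with 10 ug/mL donor/acceptor beads.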
BAZ2B inh: qHTS Assay for Inhibitors of BAZ2B; actives 4.4% (n = 360,000); AID 504333, 2011; AlphaScreen BAZ2B-H3K14Ac peptide displacement; Potency, µM (highest dose often 114 µM), without a hit: top-dose activity change, negative = inhibition, most hits filed as inhibitors; Bromodomain adjacent to zinc finger domain protein 2B (Homo sapiens), Q9UIF8; note: potency is the fitted concentration of half-maximal effect; % is set by controls: 0 for no effect and ±100 for the full control effect; nearly all actives have a fitted effect of over 60% in size
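BAZ2B 50 nM plus b-H3(5-23)K14Ac 50 nM, PBS pH 7.4/0.01% Tween-20, 30 min RT; compound added (max 110 uM), 30 min RT; streptavidin donor/Ni-chelate acceptor beads 10 ug/mL final, 20 min dark; AlphaScreen read.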
G9a inh: qHTS Assay for Inhibitors of Histone Lysine Methyltransferase G9a | Potency, µM (top dose mostly 102 µM), for the others: top-dose activity, negative = inhibition, actives largely listed as inhibitors | G9a H3K9 monomethylation, AlphaScreen, 2 h | AID 504332, 2011 | actives 8.8% (n = 350,000) | Histone-lysine N-methyltransferase EHMT2 (Homo sapiens), Q96KQ7; note: potency is the fitted concentration of half-maximal effect; % is set by controls: 0 for no effect and ±100 for the full control effect; nearly all actives have a fitted effect of over 75% in size
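Quantitative HTS format: methyltransferase activity on a biotin-tagged H3K9 peptide is measured by AlphaScreen, using a rabbit anti-monomethyl-H3K9 antibody with streptavidin donor and anti-IgG acceptor beads. Final levels are 20 nM enzyme, 500 nM peptide, 20 uM SAM; 2 h RT.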
JMJD2A Tudor: qHTS Assay for Inhibitors of JMJD2A-Tudor Domain. Lysine-specific demethylase 4A (Homo sapiens), O75164. actives 4.4% (n = 390,000). Potency, µM (doses to about 114 µM), without a hit: top-dose activity change, negative = inhibition, usual class: inhibitors. AlphaScreen JMJD2A-Tudor / H3K4me3 peptide binding; note: potency is the fitted concentration of half-maximal effect; % is set by controls: 0 for no effect and ±100 for the full control effect; nearly all actives have a fitted effect of over 50% in size
* hit, by the source's call; ? = inconclusive; . = not tested or not shown; [ ] = another dose, or the depositor's remark. Unless noted, calls come from the whole dose curve; as a rule, active = well fitted inhibition curve with a large enough effect; inconclusive = small, poorly fitted or top-dose-only effect; inactive = no such curve, though single readings can be large or run the other way.

SMILES	Six1-Eya2 inh	CtBP-E1A inh	HP1b binding inh	BAZ2B inh	G9a inh	JMJD2A Tudor
Cc1cc(C(C)(C)C)ccc1OCCn1ccnc1	7	25	?	35µM*	22µM*	14µM*
CCC(=O)NC1CCN(C(=S)NC)CC1	1	9	40%	-4%	5%	10%
COC(=O)c1cc2oc(C)cc2n1Cc1ccc(C)cc1	.	.	22%	-37%	14µM*	-23%
Oc1ccc(N2CCN(CC(O)c3ccccc3)CC2)cc1 (stereo not drawn)	3	0	?	-35%	8.9µM*	56µM*
CCC1CCc2[nH]nc(C(=O)O)c2C1 (stereo not drawn)	1	4	7%	?	25µM*	50µM*
CC(C)C1Cc2[nH][nH]c(=O)c2C(C2CC2)O1 (stereo not drawn)	-3	-1	.	.	.	.
OCCN(CCO)c1ccc(C(c2ccccc2Cl)c2ccc(N(CCO)CCO)cc2Cl)c(Cl)c1	-15	2	-14%	?	45µM*	?
Cc1ccc(Cn2cccc2C2=NC(C)(C)CO2)cc1	.	.	32%	.	7%[59 µM]	-16%
CC(=O)Nc1cc2c(cc1NC(=O)Cn1nnc(-c3ccc(C)o3)n1)OCCO2	-2	-10	12%	0%	-7%	-18%
Cc1nc(CN2CCCCC2)c(O)c(=O)[nH]1	-7	-5	-16%	.	.	25µM*
COc1ccc(OC)c(NC(=O)Cn2ccn(-c3ccc(OC)c(OC)c3)c(=O)c2=O)c1	.	.	7%	-32%	?	?
COc1ccc(C(C(=O)NCc2ccccc2)N(C(=O)Cn2nnc3ccccc32)c2cccc(OC)c2)cc1 (stereo not drawn)	.	.	23%	1%	1%[59 µM]	1%
N[C@@H](C(=O)O)[C@@H](CC(=O)O)c1ccc(Cl)cc1	.	.	.	.	20%[59 µM]	.
COCCN(C(=O)CC1C(=O)NCCN1Cc1ccc(-c2ccccc2)cc1)C(C)C (stereo not drawn)	-6	.	25%	-17%	50µM*	-19%
CCNC(=S)Nc1ccc(N2CCCCC2)cc1	-14	0	?	35µM*	32µM*	-30%[57.1 µM]
COc1ccccc1NC(=O)CSc1ccc(-c2ccc(-n3cccn3)cc2)nn1	-7	0	15%	?	2%[0.501 µM]	-8%
CCCCN(C(=O)c1ccc([N+](=O)[O-])o1)c1c(N)n(CC(C)C)c(=O)[nH]c1=O	10	-13	5%	1%	28µM*	-5%
c1ccc(CSc2nnc([C@@H]3CCCN3)o2)cc1	-2	4	70%	50µM*	.	?
Oc1ccccc1Nc1nc(NCC2CCCO2)c2ccccc2n1 (stereo not drawn)	-16	0	3%	?	50µM*	-32%
COCC(C)NCC(=O)NC(C)CCc1ccccc1 (stereo not drawn)	11	2	-32%	56µM*	8.9µM*	1µM*
Clc1ccc2nc(SCc3nnc(-c4ccccc4)o3)[nH]c2c1	-2	-17	37%	-7%	-6%	-8%
CC1CN(CCOc2cccc(Oc3ccccc3)c2)CC(C)O1 (stereo not drawn)	-7	9	?	50µM*	10µM*	20µM*
C=C(C)CCOC(=O)C(CC(=O)O)NCc1ccco1 (stereo not drawn)	-14	.	-18%	35µM*	11µM*	35µM*
C=CCN1C(=O)CSc2ccc(C(=O)NCc3ccco3)cc21	-6	-7	18%	-5%	40µM*	-22%
CN(C)c1ncc2nc(-c3ccc(Cl)cc3)c(=O)n(CCC#N)c2n1	.	.	.	.	9%[0.501 µM]	.
SMILES	Six1-Eya2 inh	CtBP-E1A inh	HP1b binding inh	BAZ2B inh	G9a inh	JMJD2A Tudor
COc1ccc(N2CCN(C(c3ccc(F)cc3)c3sc4nc(-c5ccco5)nn4c3O)CC2)cc1 (stereo not drawn)	.	.	?	40µM*	?	?
O=C(Cn1nnc(-c2ccccc2)c1COc1ccc2ccccc2c1)NCC1CC1	-15	-3	.	.	.	.
COC(=O)c1c(NC(=O)c2ccc(Br)o2)sc(C)c1C	5	16	-6%	11%	50µM*	2%
CC(=O)c1c(C)[nH]c(=S)c(C#N)c1-c1ccc(Cl)cc1	3	3	14%	-18%	4.5µM*	?
CC(=O)Nc1cc(-c2ccncc2)cn2c(-c3ccccc3)cnc12	-7	-4	.	.	.	.
OCCC1CN(Cc2ccon2)CCN1CCc1ccccc1 (stereo not drawn)	1	1	40%	5%	-12%	-5%
COc1ccc(CNC(=O)Nc2ccc(C)c(C)c2)cc1	5	.	29%	-23%	13%	-7%
CC(C)NC(=O)N1CC[C@@]2(CCCN(S(C)(=O)=O)C2)C1	.	.	.	.	1%[12.7 µM]	.
CCc1ccc(OCc2nnc(SCc3ccc(C(=O)O)cc3)o2)cc1	-2	-4	.	?	.	-16%
CSc1ccc2nnc(-c3cccc(F)c3)n2n1	?	?	17%	0%	40µM*	-14%
CC1(C)N=C(Nc2nc3ccccc3o2)NC2=C1C(=O)CCC2	.	.	.	.	.	-30%
CC(/C=C/c1ccco1)=N\NC(=O)c1cc(Cl)ccc1O	-9	-24	7%	-34%	40µM*	-34%
C/C(=N/NC(=O)CNc1ccc(C)cc1)c1ccc(Br)s1	-3	-3	-5%	-18%	35µM*	?

Compound activity deposited in PubChem by National Center for Advancing Translational Sciences (NCATS).
